Only a selection was taken, and the strongest signals are over-represented in it overall.
Columns and labels:
Assay in all cases: glycan array binding signal (z-score within array); higher = stronger binding
Details in all cases: glycan notation: IUPAC condensed, linker removed
[1] = target: Fuc(a1-2)Gal(b1-3)GalNAc(b1-3)Gal
How it was run: (§1)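 Glycan array data were curated from 3228 arrays in the Consortium for Functional Glycomics database and kept only where the protein sequence was available. Glycan names were converted to IUPAC-condensed notation, and columns mapping to the same glycan were averaged. The binding signal is a within-array Z-score, averaged across arrays of the same protein sequence at different concentrations or buffers and across linkers. Negative Z-scores can be read as non-binding.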

[2] = target: Fuc(a1-2)Gal(b1-3)GalNAc(b1-4)[Neu5Ac(a2-3)]Gal(b1-4)Glc
How it was run: as §1

[3] = target: Fuc(a1-3)[Gal(b1-4)]GlcNAc6S
How it was run: as §1

[4] = target: Fuc(a1-3)[Gal3S(b1-4)]Glc6S
How it was run: as §1

[5] = target: Fuc(a1-3)[Gal3S(b1-4)]GlcNAc6S
How it was run: as §1

[6] = target: Gal(b1-3)GlcNAc(b1-3)Gal(b1-4)Glc
How it was run: as §1

[7] = target: Gal(b1-3)[Fuc(a1-4)]GlcNAc(b1-3)Gal(b1-3)[Fuc(a1-4)]GlcNAc
How it was run: as §1

[8] = target: Gal(b1-3)[GlcNAc(b1-6)]GalNAc
How it was run: as §1

[9] = target: Gal(b1-4)GlcNAc(b1-3)Gal(b1-4)GlcNAc
How it was run: as §1

[10] = target: Gal(b1-4)GlcNAc(b1-3)[Gal(b1-4)GlcNAc(b1-6)]GalNAc
How it was run: as §1

[11] = target: Gal3S(b1-3)[Fuc(a1-4)]GlcNAc
How it was run: as §1

[12] = target: Gal3S(b1-4)Glc
How it was run: as §1

[13] = target: Gal3S(b1-4)[Fuc(a1-3)]Glc
How it was run: as §1

[14] = target: Gal3S6S(b1-4)GlcNAc
How it was run: as §1

[15] = target: Gal6S(b1-4)GlcNAc
How it was run: as §1

[16] = target: Glc(a1-4)Glc
How it was run: as §1

[17] = target: GlcNAc(b1-3)Gal(b1-4)Glc
How it was run: as §1

[18] = target: GlcNAc(b1-3)[GlcNAc(b1-6)]Gal(b1-4)GlcNAc
How it was run: as §1

[19] = target: GlcNAc(b1-4)Gal(b1-4)GlcNAc
How it was run: as §1

[20] = target: Kdn(a2-3)Gal(b1-3)GlcNAc
How it was run: as §1

[21] = target: Neu5Ac(a2-3)Gal(b1-3)GalNAc(b1-3)Gal(b1-4)GlcNAc
How it was run: as §1

[22] = target: Neu5Ac(a2-3)Gal(b1-3)GlcNAc
How it was run: as §1

[23] = target: Neu5Ac(a2-3)Gal(b1-3)[Neu5Ac(a2-3)Gal(b1-4)]GlcNAc
How it was run: as §1

[24] = target: Neu5Ac(a2-3)Gal(b1-4)GlcNAc(b1-2)Man(a1-3)[Neu5Ac(a2-3)Gal(b1-4)GlcNAc(b1-2)Man(a1-6)]Man(b1-4)GlcNAc(b1-4)GlcNAc
How it was run: as §1

[25] = target: Neu5Ac(a2-3)GalNAc
How it was run: as §1

[26] = target: Neu5Ac(a2-3)[GalNAc(b1-4)]Gal(b1-4)Glc
How it was run: as §1

[27] = target: Neu5Ac(a2-3)[Neu5Ac(a2-6)]GalNAc
How it was run: as §1

[28] = target: Neu5Ac(a2-6)Gal(b1-4)GlcNAc(b1-2)Man(a1-6)[GlcNAc(b1-2)Man(a1-3)]Man(b1-4)GlcNAc(b1-4)GlcNAc
How it was run: as §1

[29] = target: Neu5Gc(a2-3)Gal(b1-3)[Fuc(a1-4)]GlcNAc
How it was run: as §1

[30] = target: Fuc(a1-2)Gal(b1-4)GlcNAc(b1-3)Gal(b1-4)GlcNAc(b1-3)Gal(b1-4)GlcNAc
How it was run: as §1

[31] = target: Fuc(a1-2)Gal(b1-4)[Fuc(a1-3)]GlcNAc
How it was run: as §1

[32] = target: Fuc(a1-2)Gal(b1-4)[Fuc(a1-3)]GlcNAc(b1-3)Gal(b1-4)[Fuc(a1-3)]GlcNAc
How it was run: as §1

[33] = target: Fuc(a1-2)[Gal(a1-3)]Gal(b1-3)GlcNAc
How it was run: as §1

[34] = target: Fuc(a1-3)[Gal(b1-4)]GlcNAc(b1-2)Man(a1-3)[Fuc(a1-3)[Gal(b1-4)]GlcNAc(b1-2)Man(a1-6)]Man(b1-4)GlcNAc(b1-4)GlcNAc
How it was run: as §1

[35] = target: Fuc(a1-3)[Neu5Ac(a2-3)]Gal(b1-4)GlcNAc(b1-3)GalNAc
How it was run: as §1

[36] = target: Gal(b1-3)GalNAc(a1-3)[Fuc(a1-2)]Gal(b1-4)GlcNAc
How it was run: as §1

[37] = target: Gal(b1-3)[Fuc(a1-4)]GlcNAc(b1-2)Man(a1-3)[Gal(b1-3)[Fuc(a1-4)]GlcNAc(b1-2)Man(a1-6)]Man(b1-4)GlcNAc(b1-4)[Fuc(a1-6)]GlcNAc
How it was run: as §1

[38] = target: Gal(b1-4)GlcNAc(b1-3)GalNAc
How it was run: as §1

[39] = target: Gal(b1-4)GlcNAc(b1-6)GalNAc
How it was run: as §1

[40] = target: Gal3S(b1-4)GlcNAc
How it was run: as §1

[41] = target: GlcNAc(a1-4)Gal(b1-4)GlcNAc(b1-3)Gal(b1-4)[Fuc(a1-3)]GlcNAc(b1-3)Gal(b1-4)[Fuc(a1-3)]GlcNAc
How it was run: as §1

[42] = target: GlcNAc(b1-2)Man(a1-3)[GlcNAc(b1-2)Man(a1-6)]Man(b1-4)GlcNAc(b1-4)[Fuc(a1-6)]GlcNAc
How it was run: as §1

[43] = target: GlcNAc(b1-3)Gal(b1-3)GalNAc
How it was run: as §1

[44] = target: Man(a1-2)Man(a1-2)Man(a1-3)Man
How it was run: as §1

[45] = target: Man(a1-3)[Man(a1-6)]Man
How it was run: as §1

[46] = target: Man(a1-3)[Man(a1-6)]Man(a1-6)[Man(a1-2)Man(a1-3)]Man(b1-4)GlcNAc(b1-4)GlcNAc
How it was run: as §1

[47] = target: Neu5Ac(a2-3)Gal(b1-3)GalNAc(b1-4)[Neu5Ac(a2-3)]Gal(b1-4)Glc
How it was run: as §1

[48] = target: Neu5Ac(a2-3)Gal(b1-4)GlcNAc(b1-3)GalNAc
How it was run: as §1

[49] = target: Neu5Ac(a2-3)Gal(b1-4)[Fuc(a1-3)]GlcNAc(b1-3)Gal(b1-4)GlcNAc
How it was run: as §1

[50] = target: Neu5Ac(a2-3)Gal(b1-4)[Fuc(a1-3)]GlcNAc6S
How it was run: as §1

[51] = target: Neu5Ac(a2-6)Gal(b1-4)GlcNAc(b1-2)Man(a1-3)[Neu5Ac(a2-6)Gal(b1-4)GlcNAc(b1-2)Man(a1-6)]Man(b1-4)GlcNAc(b1-4)GlcNAc
How it was run: as §1

[52] = target: Neu5Ac(a2-6)Gal(b1-4)GlcNAc(b1-2)Man(a1-6)[Gal(b1-4)GlcNAc(b1-2)Man(a1-3)]Man(b1-4)GlcNAc(b1-4)GlcNAc
How it was run: as §1

[53] = target: Neu5Ac(a2-6)Gal(b1-4)GlcNAc(b1-2)Man(a1-6)[Man(a1-3)]Man(b1-4)GlcNAc(b1-4)GlcNAc
How it was run: as §1

[54] = target: Neu5Ac(a2-6)Gal(b1-4)GlcNAc6S
How it was run: as §1

[55] = target: Neu5Ac(a2-8)Neu5Ac
How it was run: as §1

[56] = target: Neu5Ac(a2-8)Neu5Ac(a2-3)[GalNAc(b1-4)]Gal(b1-4)Glc
How it was run: as §1

[57] = target: Neu5Gc(b2-6)Gal(b1-4)GlcNAc
How it was run: as §1

B1: P-Selectin (Mus musculus), Q01102 (protein)
chain: MAGCPKGSWTPRLRSVILGGAQLIWFSALISELVNQKEVAAWTYNYSTKAYSWNNSRVFCRRHFTDLVAIQNKNEIAHLNDVIPFFNSYYWIGIRKINNKWTWVGTNKTLTEEAENWADNEPNNKKNNQDCVEIYIKSNSAPGKWNDEPCFKRKRALCYTASCQDMSCSNQGECIETIGSYTCSCYPGFYGPECEYVKECGKVNIPQHVLMNCSHPLGEFSFNSQCTFSCAEGYELDGPGELQCLASGIWTNNPPKCDAVQCQSLEAPPHGTMACMHPIAAFAYDSSCKFECQPGYRARGSNTLHCTGSGQWSEPLPTCEAIACEPPEIPIHGSMDCVPSTGTFGYNSSCTFLCAEGFVLKGNDAIQCADSGQWTAPAPFCEALQCPEFPVPSKAQVNCSDPFGTLTYQSVCSFSCDEGSLLVGASVIRCLATGHWNGAPPECQAVSCAPMLSPENGSMTCVQPLGNSTYKSTCQFMCDEGFYLSGPERLDCSPSGHWTGTPPTCEAIKCPGIFAPEQGNLDCSHVHGEFGVGSICHFSCNEDFELLGSENVECTVSGRWSAPPPTCKGITSLPAPAVRCPALTTPGQGTMSCQHHLGSFGPNTTCYFGCKTGFTLRGANSLRCRASGQWTAVTPMCRAVKCSELHMDTAVAMNCSNPWGNFSYGSTCTFQCPEGQSLNGSVRATCREDGHWSDAMPTCQAGTLTIQEALTYLGGAVASTTGLAVGGTLLALLRKRLRKKDDGKCPLNPHSHLGTYGVFTNAAYDPTP
glycan array binding signal (z-score) [1]: -0.303
glycan array binding signal (z-score) [2]: -0.426
glycan array binding signal (z-score) [3]: 2.1
glycan array binding signal (z-score) [4]: 3.7
glycan array binding signal (z-score) [5]: 3.95
glycan array binding signal (z-score) [6]: -0.261
glycan array binding signal (z-score) [7]: 0.199
glycan array binding signal (z-score) [8]: -0.4
glycan array binding signal (z-score) [9]: -0.29
glycan array binding signal (z-score) [10]: -0.495
glycan array binding signal (z-score) [11]: 3.6
glycan array binding signal (z-score) [12]: -0.174
glycan array binding signal (z-score) [13]: 4.89
glycan array binding signal (z-score) [14]: 1.4
glycan array binding signal (z-score) [15]: -0.055
glycan array binding signal (z-score) [16]: -0.562
glycan array binding signal (z-score) [17]: -0.616
glycan array binding signal (z-score) [18]: -0.63
glycan array binding signal (z-score) [19]: -0.478
glycan array binding signal (z-score) [20]: -0.37
glycan array binding signal (z-score) [21]: -0.354
glycan array binding signal (z-score) [22]: -0.3
glycan array binding signal (z-score) [23]: -0.297
glycan array binding signal (z-score) [24]: -0.154
glycan array binding signal (z-score) [25]: -0.381
glycan array binding signal (z-score) [26]: -0.331
glycan array binding signal (z-score) [27]: 0.023
glycan array binding signal (z-score) [28]: -0.311
glycan array binding signal (z-score) [29]: 3.75

B2: GALT1 115 D492A (Arabidopsis thaliana), Q8L7F9 (protein)
chain: DPMRGSHHHHHHGMASMTGGQQMGRDLYDDDDKSRLQKPYITAAASVVVTPNTTLPMEWLRITLPDFMKEARNTQEAISGDDIAVVSGLFVEQNVSKEEREPLLTWNRLESLVDNAQSLVNGVDAIKEAGIVWESLVSAVEAKKLVDVNENQTRKGKEELCPQFLSKMNATEADGSSLKLQIPCGLTQGSSITVIGIPDGLVGSFRIDLTGQPLPGEPDPPIIVHYNVRLLGDKSTEDPVIVQNSWTASQDWGAEERCPKFDPDMNKKVDDLDECNKMVGGEINRTSSTSLQSNTSRGVPVAREASKHEKYFPFKQGFLSVATLRVGTEGMQMTVDGKHITSFAFRDTLEPWLVSEIRITGDFRLISILASGLPTSEESEHVVDLEALKSPTLSPLRPLDLVIGVFSTANNFKRRMAVRRTWMQYDDVRSGRVAVRFFVGLHKSPLVNLELWNEARTYGDVQLMPFVDYYSLISWKTLAICIFGTEVDSAKFIMKTDDAAFVRVDEVLLSLSMTNNTRGLIYGLINSDSQPIRNPDSKWYISYEEWPEEKYPPWAHGPGYIVSRDIAESVGKLFKEGNLKMFKLEDVAMGIWIAELTKHGLEPHYENDGRIISDGCKDGYVVAHYQSPAEMTCLWRKYQETKRSLCCREW
glycan array binding signal (z-score) [1]: 1.79
glycan array binding signal (z-score) [30]: 6.73
glycan array binding signal (z-score) [31]: 8.05
glycan array binding signal (z-score) [32]: -0.068
glycan array binding signal (z-score) [33]: -0.352
glycan array binding signal (z-score) [34]: -0.034
glycan array binding signal (z-score) [35]: -0.012
glycan array binding signal (z-score) [36]: 0.06
glycan array binding signal (z-score) [37]: -0.152
glycan array binding signal (z-score) [38]: -0.374
glycan array binding signal (z-score) [39]: -0.406
glycan array binding signal (z-score) [11]: -0.223
glycan array binding signal (z-score) [40]: -0.298
glycan array binding signal (z-score) [41]: 2.05
glycan array binding signal (z-score) [42]: 2.9
glycan array binding signal (z-score) [43]: 1.5
glycan array binding signal (z-score) [44]: 0.15
glycan array binding signal (z-score) [45]: -0.244
glycan array binding signal (z-score) [46]: 0.404
glycan array binding signal (z-score) [47]: -0.335
glycan array binding signal (z-score) [48]: -0.152
glycan array binding signal (z-score) [49]: 0.671
glycan array binding signal (z-score) [50]: -0.172
glycan array binding signal (z-score) [51]: 0.357
glycan array binding signal (z-score) [52]: -0.362
glycan array binding signal (z-score) [53]: -0.139
glycan array binding signal (z-score) [54]: 0.087
glycan array binding signal (z-score) [55]: -0.221
glycan array binding signal (z-score) [56]: -0.078
glycan array binding signal (z-score) [57]: 0.041

— the supplement of paper PMC8728848
